Source: PubChem BioAssay (National Center for Advancing Translational Sciences (NCATS))
TbPYK inhibitor: inhibitors of Trypanosoma brucei pyruvate kinase. Q57TT1. TbPYK enzyme, Kinase-Glo Plus ATP luminescence, 45 min. Potency, µM (highest dose often 76.8 µM), without a hit: top-dose activity, negative = inhibition, usual class: inhibitors. 0.12% of 410,000 active; also: potency is read from the fitted curve at half-maximal effect; % is scaled to controls: 0 for no effect and ±100 for the full control effect; nearly all actives have a fitted effect of over 50% in size
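Glycolytic pyruvate kinase of T. brucei was incubated with substrate, test compound and 130 uM ADP for 45 minutes at room temperature. Luminescent Kinase-Glo Plus signal was measured after 10 minutes.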
Cycloheximide cs: counter-screen for Shiga toxin inhibitors: cycloheximide protein synthesis inhibition | cell reporter, cycloheximide protein synthesis inhibition counterscreen | max response, % | 12% of 300,000 active | AID 2314; in the data active = max response mostly above about 13%, no sharp cut-off; inactive = mostly below about 14%; also: read at 38.3 µM for the half of the compounds with a filed dose; 0% is about no effect
NS1 inh: inhibitors of influenza NS1 protein function. Potency, µM (series often up to 46.1 µM), inactives show at the top dose activity, positive = more growth. 0.4% of 270,000 active; calls by dose curve; also: potency is read from the fitted curve at half-maximal effect; actives are rising curves; nearly all actives have a fitted effect of over 50% in size
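OD600 was taken as the measure of yeast growth restored by compound in an NS1-expressing S. cerevisiae strain. Cells had been washed out of glucose medium and diluted 1:100 into galactose -URA medium, pH 6.0.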
SARS PLP yeast: blocks SARS-CoV papain-like protease in a yeast assay. S. cerevisiae expressing SARS-CoV PLpro, growth rescue. Potency, µM (highest dose often 32.9 µM), without a hit: at the highest dose activity, positive = growth rescue, usual class: activators. 0.19% of 330,000 active. AID 485353; calls by dose curve; also: potency is read from the fitted curve at half-maximal effect; 0% is about no effect; nearly all actives have a fitted effect of over 55% in size
LmPK inh: LmPK (Leishmania mexicana) enzyme inhibition | Potency, µM (series often up to 57.5 µM), inactives show top-dose activity change, negative = inhibition, hits mostly inhibitors | 0.37% of 290,000 active | purified LmPK, Kinase-Glo ATP luminescence, 1 h; also: potency is read from the fitted curve at half-maximal effect; % is scaled to controls: 0 for no effect and ±100 for the full control effect
Target sequence (Q27686 whole entry, looked up): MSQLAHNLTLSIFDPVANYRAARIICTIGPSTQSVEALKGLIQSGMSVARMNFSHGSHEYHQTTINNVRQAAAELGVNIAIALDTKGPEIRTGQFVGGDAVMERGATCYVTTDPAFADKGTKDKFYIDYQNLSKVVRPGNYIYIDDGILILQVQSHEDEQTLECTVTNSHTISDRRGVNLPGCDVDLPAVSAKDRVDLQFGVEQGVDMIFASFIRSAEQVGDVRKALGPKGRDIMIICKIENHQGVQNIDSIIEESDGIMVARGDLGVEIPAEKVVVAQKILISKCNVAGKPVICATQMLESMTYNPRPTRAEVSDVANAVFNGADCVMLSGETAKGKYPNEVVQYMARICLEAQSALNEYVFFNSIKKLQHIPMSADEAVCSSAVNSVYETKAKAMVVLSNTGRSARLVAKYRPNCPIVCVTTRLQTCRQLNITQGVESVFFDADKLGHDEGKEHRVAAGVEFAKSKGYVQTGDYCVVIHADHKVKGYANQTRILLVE
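Kinase-Glo luminescence read after 1 h RT reaction of 0.1 nM LmPK with 0.5 mM PEP and 0.1 mM ADP. Activity scaled between uninhibited and enzyme-free controls.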
Shiga toxin inh: blocks Shiga toxin action in Vero cells; Vero cells, Shiga toxin protein synthesis inhibition reporter; inhibition, % at 38.7 µM; 9.2% of 290,000 active; in the data active = inhibition mostly above about 28%, no sharp cut-off; inactive = mostly below about 43%; also: 0% is about no effect
An asterisk follows results filed as active; u = inconclusive; x = no result given; [ ] = dose if it differs, or a comment. This is one part of a sample in which hits are shown more often than they occur. Unless noted, calls follow the shape of the dose curve; as a rule, active = well fitted curve in the direction sought with a large enough effect; inconclusive = small, poorly fitted or top-dose-only effect, or another doubt; inactive = no such curve, though single readings can be large; an effect the other way counts as inactive or inconclusive.

SMILES	TbPYK inhibitor	Cycloheximide cs	NS1 inh	SARS PLP yeast	LmPK inh	Shiga toxin inh
CC(C)(C)c1ccc2c(S(=O)(=O)O)c(C(C)(C)C)ccc2c1	-5%	x	x	x	x	x
COC(=O)c1ccc(/C=N\N2CCN(Cc3ccc(C)cc3)CC2)cc1	5%	-6	-1%	5%	5%	-12
Cc1nn(-c2ccccc2)c2nc(C3CC3)cc(C(=O)Nc3ccccc3F)c12	0%	x	x	x	x	x
O=C(OCC(=O)N1CCc2ccccc21)c1cccnc1	5%	33*	-5%	-9%	-12%	45*
COc1ccc(NC(=O)Nc2cccnc2)c(OC)c1	-17%	2	3%	1%	4%	-11
CCC(=O)n1nc(-c2ccc(OC)cc2)nc1SC	-7%	30*	-2%	6%	-9%	42*
O=[N+]([O-])c1ccc2oc(/C=C/c3ccc(O)cc3)nc2c1	-5%	x	x	x	x	x
O=C(NNC(=O)c1ccc2ccccc2n1)c1ccc(O)cc1	0%	x	x	4%	x	x
C[C@H]1Cc2c(COc3ccccc3)nc3c(c2CO1)CN(S(=O)(=O)c1ccc(C#N)cc1)CC3	x	x	x	x	-3%[11.5 µM]	x
Cc1nnc(SCc2nc3ccccc3s2)n1-c1ccccc1	-1%	30*	9%	11%	3%	87*
C/C(=N\NC(=O)COc1ccc(C#N)cc1)c1ccc(N2CCOCC2)cc1	-5%	6	20%	-13%	0%	26*
CC(C)c1ccc(NC(=O)COC(=O)Cn2cnc3c2c(=O)n(C)c(=O)n3C)cc1	0%	x	x	x	x	x
CSc1ccccc1OCc1cc(C(=O)N2CCSCC2)no1	-10%	61*	-41%	17%	0%	99*
Cc1ccccc1C(=O)NCc1ccc2c(c1)CCN2C(=O)c1ccccc1	-3%	x	x	x	x	x
CCOCC(=O)Nc1nc2ccc(OCC)cc2s1	-8%	52*	-28%	0%	u	112*
CCc1nnc(NC(=O)/C=C/c2ccco2)s1	-8%	27*	8%	1%	1%	55
COc1ccc(CCNC(=O)CN2C(=O)COc3ccc(S(=O)(=O)N4CCCCCC4)cc32)cc1OC	-2%	x	x	x	x	x
C/C(CC(=O)Nc1ccc2c(c1)OCCO2)=N\NC(=O)c1cccc(O)c1	-5%	33*	2%	-7%	0%	84*
O=C(Nc1ccc(Cl)cc1)OC1CN2CCC1CC2 (centres undefined)	2%	27*	-3%	0%	4%	42*
O=C(O)c1ccc(CSc2nc3ccccc3o2)cc1	-16%	-3	-69%	-8%	-1%	26
N#Cc1ccc(NC(=S)NC(=O)C2CC2)cc1	2%	x	x	x	x	x
Cc1ccc(C(=O)NCCc2csc(C)n2)cc1	6%	27*	6%	1%	-1%	55*
O=C(CSc1nc2ccccc2[nH]1)c1c[nH]c2ccccc12	2%	29*	2%	0%	2%	72*
CCC1CCc2sc(C(=O)NCc3ccccn3)cc2C1 (centres undefined)	-3%	37*	-30%	-5%	1%	61*
Cc1cnc(Nc2nc3ccccc3o2)nc1C(=O)Nc1cccc(C(F)(F)F)c1	5%	2	-40%	-4%	9%	23
SMILES	TbPYK inhibitor	Cycloheximide cs	NS1 inh	SARS PLP yeast	LmPK inh	Shiga toxin inh
Nc1c(-c2ccccc2)cnc2cc(-c3ccccc3)nn12	-8%	24*	x	-5%	10%	36*
Cn1cccc1C(=O)C(=O)Nc1cc(Cl)cc(Cl)c1	u	8	-22%	-5%	u	23
CCN(CC)S(=O)(=O)c1ccc(-c2cn3ccccc3n2)cc1	-5%	x	x	x	x	x
CCOc1ccc(NC(=O)CCc2c(C)nc3nc(-c4cc(OC)cc(OC)c4)nn3c2C)cc1	-19%	x	x	x	x	x
COc1cc(-c2ccccc2)nc(N)n1	3%	87*	u	21%	-9%	77*
C=CCn1c(C)cc(C(=O)COC(=O)CNC(=O)c2ccccc2)c1C	4%	114*	-5%	-1%	0%	11*
COc1ccccc1C(=O)Nc1cc(-c2ccc(C)cc2)no1	0%	25*	-8%	-3%	0%	83*
CCOc1ccc(CCNC(=O)COC(=O)Cc2ccc(F)cc2)cc1OCC	4%	x	x	4%	x	x
O=C(Nc1ccccc1)O/N=C/c1ccccc1Cl	5%	54*	-62%	u	-1%	64*
COC(=O)c1cc2oc(C)cc2n1Cc1cc(C)ccc1C	-17%	x	x	x	x	x
Brc1ccc(-c2nc(-c3cccnc3)no2)o1	-4%	69*	-77%	8%	-8%	111*
O=C(NCC(=O)N1CCCCC1)c1sc2ccccc2c1Cl	-12%	x	x	-10%	x	x
Cc1ccc2nc(-c3ccc(S(=O)(=O)N4CCCCC4)cc3)cn2c1	0%	25*	1%	-1%	3%	66*
C=CCn1c(O)c(/C(CC)=N/NC(=S)Nc2ccccc2)c(=O)[nH]c1=O	u	35*	4%	0%	4%	63*
COc1cc(C(=O)NNC(=O)c2nn(C)c(=O)c3ccccc23)cc(OC)c1OC	-1%	x	x	2%	x	x
Fc1ccc(NC(=S)N2CCCCC2)cc1	-3%	5	16%	-7%	-6%	-5
Nc1c(C(=O)Nc2cccc(F)c2)nnn1-c1cccc(C(F)(F)F)c1	5%	18*	x	1%	-1%	60*
COc1ccc(CN(C(=O)Nc2cccc(Cl)c2)c2ccccn2)cc1OC	4%	x	x	x	x	x
Cc1ccc(/C=C2\SC(=S)N(CCC(=O)NNC(=O)c3ccncc3)C2=O)cc1	0%	-2	4%	-1%	2%	3
CC(C)C(=O)Nc1ccc(NC(=O)c2ccccc2Cl)nc1	4%	38*	-6%	-2%	1%	71*
COc1ccccc1NC(=O)N(CCN(C)C)Cc1cc2cc(C)ccc2[nH]c1=O	1%	-6	-3%	-4%	0%	-17
O=C(CN1C(=O)NC2(CCc3ccccc32)C1=O)Nc1ccccc1Cl (centres undefined)	-4%	x	x	2%	x	x
O=C(Nc1cccc(O)c1)c1ccc(Br)cc1	-17%	45*	-76%	-2%	-19%	69*
Cc1cccc2sc(N(Cc3cccnc3)C(=O)C3CCCCC3)nc12	-1%	x	x	x	x	x
COc1cc(/C=C2/C(=N)N3N=C(CC(=O)N4CCOCC4)SC3=NC2=O)ccc1OC(C)c1ccccc1 (centres undefined)	-7%	10	15%	-6%	2%	-1
SMILES	TbPYK inhibitor	Cycloheximide cs	NS1 inh	SARS PLP yeast	LmPK inh	Shiga toxin inh
Cc1ccc2oc(C(=O)N(Cc3sccc3C)C3CCS(=O)(=O)C3)c(C)c2c1 (centres undefined)	1%	x	x	x	x	x
Cc1cccnc1NC(=S)NC(=O)/C=C/c1ccco1	4%	71*	6%	21%	3%	152*
COc1cc(C)ccc1OCCSc1nc2ccc(NC(=O)c3ccccc3F)cc2s1	-3%	x	x	x	x	x
O=C1C(C=NCc2cccnc2)=C(O)c2ccccc21	-10%	72*	-4%	-2%	-25%	101*
COc1ccc(C(=O)N[C@H](C(=O)OCC(=O)NC(=O)c2cccn2C)C(C)C)cc1	0%	15*	-13%	-13%	-2%	15
CN=C(C)c1c(O)c2ccccc2oc1=O	1%	18*	-187%	-18%	4%	20
